The values that follow come from PubChem BioAssay (NCATS).

Results filed as inconclusive are left out. A call without a number means that no potency is given here. A number with no mark means an inactive call. Calls of active or inactive are those of the source. Calls come from the whole dose curve; as a rule, active = well fitted inhibition curve with a large enough effect; inconclusive = small, poorly fitted or top-dose-only effect; inactive = no such curve, though single readings can be large or run the other way. Where a SMILES comes first, the peptide text is derived from it. The star is where a group is joined. AFC = O=c1cc(C(F)(F)F)c2ccc(N*)cc2o1
Potency is the fitted concentration of half-maximal effect.

A short description of this assay: Primary fluorescence-based thiol-reactive (MSTI) qHTS assay for identification of artifact compounds. (AID 1845221). Note: nearly all actives have a fitted effect of over 65% in size. The conditions noted are these: MSTI thiol-reactivity probe, 1 h; series mostly up to 53.8 µM. In short, it runs like this: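 Compounds were incubated 1 h at room temperature in the dark with the MSTI probe (4 uM) in PBS pH 7.4, 2% DMSO. Signals were normalized between Acetyl-MSTI and MSTI.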
A general note: Quantitative high-throughput screening tests each substance at several concentrations.
In the case of `NC(=O)c1cccc(-c2cc(O)cc(OC(=O)NC3CCCCC3)c2)c1`, the Potency entry is “inactive”.

As to `COC(=O)[C@H](CC1C=NC=N1)NCC12CC3CC(CC(C3)C1)C2` (some centres not stated), the Potency entry was “inactive”.

Turning to `CC(C)C1=CCC(C)(O)C(OC2OC(CO)C(O)C(O)C2O)C1` (configuration not stated), the Potency is 2.33 µM (active).

For `COc1cc(/C=C/C(=O)OC2CC(OC(C)=O)C(OC(C)=O)C3C2CCC2C(=O)OC(c4ccoc4)CC23C)ccc1O[C@@H]1O[C@H](CO)[C@@H](O)[C@H](O)[C@H]1O` (some centres not stated), the Potency entry was “inactive”.

For the compound `C=C1CCC2C(C)(C)C(O)CCC2(C)C1CCC(C)CCOC(=O)CCC(=O)O` (configuration not stated), the Potency result was “inactive”.

For the compound `O=C(CCO[C@@H]1O[C@H](CO)[C@@H](O)[C@H](O)[C@H]1O)c1ccc(O)cc1`, the Potency entry was “inactive”.

As to `COc1cc(C2OCC3C(c4ccc(OC5OC(CO)C(O)C(O)C5O)c(OC)c4)OCC23)ccc1O` (configuration not stated), the Potency result is “inactive”.

On to `C=C1CC[C@H]2[C@@H](/C=C(\C)C(=O)[C@@]3(OC(C)=O)C[C@H](C)[C@H](OC(C)=O)[C@@H]3[C@H]1OC(C)=O)C2(C)C`, for which the Potency entry is “inactive”.

`CC(C)(O)/C=C1/C(=O)C(C)(C)C(=O)C(C)(C)C1(O)O[C@@H]1O[C@H](COC(=O)c2cc(O)c(O)c(O)c2)[C@@H](O)[C@H](O)[C@H]1O` (some centres not stated): the Potency was 0.707 µM (active).

As to `C=C1C(=O)OC2/C=C(\C)CC/C=C(\C(=O)O)CC/C=C(\C)CCC12` (configuration not stated), the Potency result was “inactive”.

With `CC1CCC2(C(=O)OC3OC(COC4OC(CO)C(O)C(O)C4O)C(O)C(O)C3O)CCC3(C)C(=CCC4C5(C)CCC(O)C(C)(C(=O)O)C5CCC43C)C2C1(C)O` (configuration not stated), the activity change, negative = thiol reactive was 18.5% [at 11.5 µM].

In the case of `CO[C@@H]1COCC[C@@H]1N[C@@H]1CC[C@@](C(=O)N2CCc3ncc(C(F)(F)F)cc3C2)(C(C)C)C1`, the Potency result is “inactive”.

Regarding `CC[C@H]1OC(=O)C[C@@H](O)[C@H](C)[C@@H](O[C@@H]2O[C@H](C)[C@@H](O)[C@H](N(C)C)[C@H]2O)[C@@H](CCN2C[C@H](C)C[C@H](C)C2)C[C@@H](C)C(=O)/C=C/C(C)=C/[C@@H]1CO[C@@H]1O[C@H](C)[C@@H](O)[C@@H](OC)[C@H]1OC`, the Potency entry was “inactive”.

As for `CC(C)(C)c1cc(CN2CCN(CC(O)c3ccc(Cl)cc3)CC2)cc(C(C)(C)C)c1O` (configuration not stated), the Potency entry is “inactive”.

Regarding `COCC(=O)N1CCc2cc(-c3csc(NC(=O)c4cc(OC)cc(OC)c4)n3)ccc21`, the Potency result was “inactive”.

Turning to `CC1(C)CC2C3=CCC4C5(C)CCC(OC6OC(C(=O)O)C(O)C(O)C6OC6OC(CO)C(O)C(O)C6OC6OC(CO)C(O)C(O)C6O)C(C)(CO)C5CCC4(C)C3(C)CCC2(C)C(OC2OCC(O)C(OC3OC(CO)C(O)C(O)C3O)C2O)C1O` (configuration not stated), the activity change, negative = thiol reactive is 89.2% [at 11.5 µM].

With `Cc1onc(-c2ccccc2)c1C(=O)N[C@@H]1C(=O)N2[C@@H]1SC(C)(C)[C@@H]2C(=O)O`, the Potency result is “inactive”.

In the case of `Cc1cccc(-c2[nH]c(CNc3ccccc3F)nc2-c2ccc3ncnn3c2)n1`, the Potency result is “inactive”.

For `O=C(O)c1n[nH]c2c1C[C@H]1C[C@@H]21`, the Potency result was “inactive”.

With `COC1CC(=O)C23C(=O)NC(CC(C)C)C2C(C)C(C)=CC3/C=C(\C)CCC1O` (configuration not stated), the Potency result is “inactive”.

For `CC1=CC(=O)C2C(C)(C)CCCC2(C)C12CCC1(COC(=O)C1)O2` (configuration not stated), the Potency is 7.36 µM (active).

With `Cc1c(CN(C)C(=O)/C=C/c2cnc3c(c2)CCC(=O)N3)oc2ccccc12`, the Potency entry was “inactive”.

For `O=C1NC(Cc2ccc(O)cc2)C(=O)N2CCCC12` (configuration not stated), the Potency result was “inactive”.

With `OC1COC(OCC2OC(OCCc3ccccc3)C(O)C(O)C2O)C(O)C1O` (configuration not stated), the Potency was 4.12 µM (active).

Regarding `CC(=O)N[C@@H](CC(C)C)C(=O)N[C@@H](CCC(=O)O)C(=O)N[C@@H](CCC(=O)O)C(=O)N[C@@H](CC(=O)O)C(=O)Nc1ccc2c(C(F)(F)F)cc(=O)oc2c1` (Ac-LEED-{AFC}), the Potency result was “inactive”.

With `C=CC(C)(C)C1(CC2NC(=O)C3CCCN3C2=O)C(=O)Nc2cc3c(cc21)C=CC(C)(C)O3` (configuration not stated), the Potency entry is “inactive”.

With `CCC(=O)N[C@@H]1Cc2ccccc2[C@H](c2ccccc2)C1`, the Potency entry was “inactive”.

In the case of `CC(C)(O)CNc1nc(Nc2ccnc(C(F)(F)F)c2)nc(-c2cccc(C(F)(F)F)n2)n1`, the Potency result is “inactive”.

Consider `NC(=O)[C@H]1CCCCc2c1[nH]c1ccc(Cl)cc21`, for which the Potency result is “inactive”.

As to `C=CC1(C)C=C2C(=O)CC3C(C)(C)CCCC3(C(=O)O)C2(O)CC1` (configuration not stated), the Potency result was “inactive”.

With `CC1(CO)CC2C(O)C(=O)C3(CO)CC3(C)C2C1` (configuration not stated), the Potency entry is “inactive”.

Consider `CCC[C@@H]1C[C@@H](C(=O)N[C@@H]([C@H]2O[C@H](SC)[C@H](OP(=O)(O)O)[C@@H](O)[C@H]2O)[C@H](C)Cl)N(C)C1`, for which the Potency result is “inactive”.
